Chlamy TAG = inducers of TAG accumulation in Chlamydomonas, primary screen, qHTS, Chlamydomonas reinhardtii | Nile Red fluorescence, 72 h | calls only at 10 µM (by protocol) | 44,000 tested, 0.84% active; call rule not given here;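 also: hits raise Nile Red signal meaning more stored TAG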
Each line names hits and unclear results; the compound was inactive in the other large screens. Only a selection was taken, and hits are over-represented in it overall.

Fc1ccccc1N1CCN(Cc2ccc(Cl)cc2)CC1	none
COc1ccc(OC)c(CNCCc2cccc(F)c2)c1	none
O=c1c2ccccc2nc(/C=C/c2ccccc2[N+](=O)[O-])n1-c1ccccc1O	none
O=[N+]([O-])c1ccc(CN2CCN(c3ccccc3)CC2)cc1	Chlamy TAG active
COc1ccc(CN2CCN(c3ccccc3)CC2)cc1C	none
Cc1ccnc(-n2c(CN3C(=O)c4ccccc4C3=O)nc3ccccc3c2=O)c1	none
COc1ccccc1N1CCN(Cc2ccc(Br)cc2)CC1	none
CCc1ccc(CN2CCN(C)CC2)cc1	none
N#CCCn1cc(C=O)c(-c2ccc(F)cc2)n1	none
CN1CCN(c2ccccc2[N+](=O)[O-])CC1	none
Fc1ccc(CN2CCN(c3ccccc3)CC2)cc1	none
COc1ccc(CN2CCN(c3ccc(F)cc3)CC2)cc1C	none
Cc1ccccc1N1CCN(Cc2ccc(Cl)cc2)CC1	none
C(#CCN1CCOCC1)COc1ccccc1	none
O=[N+]([O-])c1ccc(N2CCN(Cc3cc(F)ccc3F)CC2)cc1	none
CCN1CCN(Cc2c(F)cccc2F)CC1	none
O=c1cccc2n1C[C@H]1C[C@H]2CN(Cc2cccc(Cl)c2Cl)C1	none
COc1cccc(N2CCN(Cc3ccc([N+](=O)[O-])cc3)CC2)c1	Chlamy TAG active
O=[N+]([O-])c1ccc(N2CCN(Cc3ccc(Cl)cc3)CC2)cc1	none
c1ccc(CN2CCN(C3CCCCC3)CC2)cc1	Chlamy TAG active
COc1ccc(N2CCN(Cc3ccc([N+](=O)[O-])cc3)CC2)cc1	none
Cc1ccc(CN2CCN(c3ccc(Cl)cc3)CC2)cc1	none
Cc1ccccc1N1CCN(Cc2cccc([N+](=O)[O-])c2)CC1	none
CN(C)c1ccc(CN2CCN(Cc3ccccc3)CC2)cc1	none
CN1CCN(Cc2c(Cl)cccc2Cl)CC1	none
O=[N+]([O-])c1ccc(CN2CCN(c3ccc(Cl)cc3)CC2)cc1	none
CN1CCN(Cc2ccc(Cl)cc2)CC1	none
C=CCOc1ccccc1/C=C/[N+](=O)[O-]	none
CN1CCN(c2ccc([N+](=O)[O-])c(N3CCN(C)CC3)c2Cl)CC1	none
Cc1cc(Br)ccc1OCC(=O)N1CCN(Cc2ccc3c(c2)OCO3)CC1	none
COc1ccc(CNCCc2cccc(F)c2)c(OC)c1	none
COc1ccccc1N1CCN(Cc2ccc(Cl)cc2)CC1	Chlamy TAG active
Cc1ccc(CN2CCN(c3ccc(F)cc3)CC2)cc1	Chlamy TAG active
Fc1ccc(CN2CCN(c3ccccc3Cl)CC2)cc1	Chlamy TAG active
COc1ccc(CN2CCN(C(=O)COc3ccccc3)CC2)cc1	none
C#CCOc1ccccc1/C=C/[N+](=O)[O-]	none
COc1ccc(OC)c(CNCCc2ccc([N+](=O)[O-])cc2)c1	Chlamy TAG active
Cc1cccc(-n2c(/C=C/c3cccnc3)nc3ccccc3c2=O)c1	none
COc1ccc(-n2c(/C=C/c3ccccc3O)nc3ccccc3c2=O)cc1	none
CC/C(=C\c1ccc(F)cc1)[N+](=O)[O-]	none
O=c1c2ccccc2nc(/C=C\c2ccc(Cl)cc2)n1-c1ccccc1	none
COc1ccc(CN2CCN(c3ccccc3Cl)CC2)cc1	none
OC1CN2CCC1C(c1ccccc1)C2 (stereo unspecified)	none
CCOc1cc(CNCCc2ccc(Cl)cc2)ccc1OC	none
C(#CCN1CCCCC1)COc1ccccc1	Chlamy TAG active
c1ccc2c(CCNCc3c[nH]c4ccccc34)c[nH]c2c1	none
Cc1ccccc1N1CCN(Cc2ccc([N+](=O)[O-])cc2)CC1	Chlamy TAG active
c1ccc(CN2CCN(c3ccccc3)CC2)cc1	none
OCCN1CCN(Cc2ccccc2)CC1	none
CC/C(=C\c1cc(Br)c(O)c(OC)c1)[N+](=O)[O-]	none
O=C(O)C1CN(C2CC2)c2cc(N3CCNCC3)c(F)cc2C1=O (stereo unspecified)	none
Clc1cccc(N2CCN(Cc3ccc4c(c3)OCO4)CC2)c1	none
CCc1ccc(CN2CCN(C(C)C)CC2)cc1	none
O=C(Nc1ccc(Cl)cc1C(=O)c1ccccc1)c1ccc([N+](=O)[O-])o1	none
CN(C)c1ccc(CN2CCN(c3ccccc3Cl)CC2)cc1	none
CC(C)c1ccc(CN2CCN(C)CC2)cc1	Chlamy TAG active
CN1CCN(c2cc(N3CCCC3)ccc2[N+](=O)[O-])CC1	none
OC1CCN(CCc2ccccc2)CC1	none
c1ccc2c(CN3CCCCCCC3)c[nH]c2c1	none
CN(C)c1ccc(CN2CCN(c3ccc(F)cc3)CC2)cc1	none
CCC(C)N1CCN(Cc2ccccc2)CC1 (stereo unspecified)	none
COc1ccc(CN2CCN(c3cccc(OC)c3)CC2)cc1	none
CN1CCN(c2ccc([N+](=O)[O-])c(N3CCCCC3)c2)CC1	Chlamy TAG active
Oc1ccc(CN2CCN(Cc3ccccc3)CC2)cc1	Chlamy TAG active
CCc1ccc(CN2CCN(c3ccccc3OC)CC2)cc1	none
Cc1cccc(N2CCN(CCc3ccccc3)CC2)c1C	none
C1CCCC(N2CCOCC2)CCC1	none
COc1ccccc1CNCCc1ccc(OC)c(OC)c1	none
Cc1ccc(N2CCN(CCc3ccccc3)CC2)cc1	Chlamy TAG active
O=Cc1cn(Cc2nc(-c3ccc(Br)cc3)no2)c2ccccc12	none
CCOc1ccccc1N1CCN(Cc2ccccc2F)CC1	none
CC(C)Oc1ccc(C2(O)C(=O)NC(=O)NC2=O)cc1	none
CCc1ccc(CN2CCN(CCO)CC2)cc1	Chlamy TAG active
Fc1ccc(N2CCN(Cc3ccccc3)CC2)cc1	Chlamy TAG active
CN1CCN(Cc2ccccc2)CC1	none
